The supplement of paper PMC3545927
The other results are listed elsewhere or left out. The hit rate among all sequences tested is not known here.

Target: furin, P09958
Test: furin cleavage Z-score vs untreated control; higher = more cleavage, active = 3.5 or more, inactive = 1 or less, 8 variable residues between constant flanks
Procedure, shortened: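 The cleavage Z-score was derived for purified furin acting on 8-mer peptides held on magnetic beads and fused to a cDNA oligonucleotide. Digests lasted 7.5, 15 or 30 min at 1:10 enzyme:substrate in 50 mM HEPES pH 7.5 with CaCl2 and NaCl. Sequencing counts of released DNA, log-transformed against furin-free reactions, were lowess-adjusted and scaled by median absolute deviation.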

Sequence of furin, P09958 (P09958 whole entry): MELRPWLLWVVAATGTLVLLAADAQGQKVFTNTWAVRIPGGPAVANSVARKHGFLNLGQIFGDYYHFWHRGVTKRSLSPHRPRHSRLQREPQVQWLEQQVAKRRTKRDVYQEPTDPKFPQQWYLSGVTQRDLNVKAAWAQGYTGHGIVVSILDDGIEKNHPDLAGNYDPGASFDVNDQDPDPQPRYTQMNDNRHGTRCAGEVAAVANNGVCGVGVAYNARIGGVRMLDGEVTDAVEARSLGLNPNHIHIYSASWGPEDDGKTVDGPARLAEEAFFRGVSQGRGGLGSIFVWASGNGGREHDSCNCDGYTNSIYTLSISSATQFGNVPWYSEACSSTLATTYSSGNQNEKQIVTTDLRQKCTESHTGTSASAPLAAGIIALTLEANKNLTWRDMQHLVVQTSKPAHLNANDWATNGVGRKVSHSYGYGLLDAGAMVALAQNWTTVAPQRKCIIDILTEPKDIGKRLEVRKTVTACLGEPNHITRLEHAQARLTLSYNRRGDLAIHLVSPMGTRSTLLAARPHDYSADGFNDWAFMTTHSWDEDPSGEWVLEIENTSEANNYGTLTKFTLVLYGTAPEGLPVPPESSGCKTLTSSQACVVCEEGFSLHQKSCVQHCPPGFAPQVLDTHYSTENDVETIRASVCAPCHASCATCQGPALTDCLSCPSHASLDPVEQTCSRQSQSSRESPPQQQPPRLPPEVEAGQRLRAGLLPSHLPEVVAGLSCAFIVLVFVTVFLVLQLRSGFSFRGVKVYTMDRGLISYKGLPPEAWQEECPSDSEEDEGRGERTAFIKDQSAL

Row | Sequence | furin cleavage Z-score (7.5 min) | furin cleavage Z-score (15 min) | furin cleavage Z-score (30 min)
1 | CALGIGTVLDAGNASASA [HC824] | -0.583 (inactive) | 0.0553 (inactive) | -0.254 (inactive)
2 | CAVVCCSMFYAGNASASA [HC2067] | -1.42 (inactive) | 0.168 (inactive) | -1.67 (inactive)
3 | CARYFRKRRGAGNASASA [FS-960] | 10.2 (active) | 11.6 (active) | 9.02 (active)
4 | CAISYRFPRGAGNASASA [FS-37] | 4.87 (active) | 7.38 (active) | 6.94 (active)
5 | CAKKERRPRGAGNASASA [FS-671] | 1.59 | 2.08 | 0.765 (inactive)
6 | CAGAGNNTLHAGNASASA [HC447] | -0.871 (inactive) | 0.802 (inactive) | -0.559 (inactive)
7 | CADATYSRCGAGNASASA [HC456] | 0.156 (inactive) | 1.42 | 0.00204 (inactive)
8 | CAKVPCHRPSAGNASASA [HC2314] | 1.64 | 0.0197 (inactive) | 0.762 (inactive)
9 | CAAENRALRLAGNASASA [FS-113] | 0.559 (inactive) | -1.89 (inactive) | 1.32
10 | CAAEIRLKRAAGNASASA [FS-1442] | 9.68 (active) | 9.78 (active) | 8.4 (active)
11 | CARRSRCIRAAGNASASA [FS-1405] | 9.51 (active) | 10.1 (active) | 8.44 (active)
12 | CARRSRLKRAAGNASASA [FS-496] | 11.4 (active) | 11.7 (active) | 8.87 (active)
13 | CALGSRYKKAAGNASASA [FS-819] | -0.0568 (inactive) | -0.0472 (inactive) | -0.113 (inactive)
14 | CARRVRCSGAAGNASASA [FS-2802] | -0.409 (inactive) | 0.495 (inactive) | 0.927 (inactive)
15 | CALGNIIMFAAGNASASA [HC1575] | -0.725 (inactive) | -1.13 (inactive) | -0.0117 (inactive)
16 | CAAEQFKQKAAGNASASA [HC1023] | 0.841 (inactive) | 0.435 (inactive) | -1.43 (inactive)
17 | CALGRRTKRAAGNASASA [FS-50] | 9.24 (active) | 10.5 (active) | 6.44 (active)
18 | CAVCWTVYHGAGNASASA [HC699] | -0.241 (inactive) | 1.41 | -1.21 (inactive)
19 | CAEVVTSTPVAGNASASA [HC2239] | -0.71 (inactive) | -0.517 (inactive) | -0.991 (inactive)
20 | CATTPCSGVWAGNASASA [HC1910] | -0.00612 (inactive) | 1.65 | 0.601 (inactive)
21 | CAETVVCCSMAGNASASA [HC2138] | 0.723 (inactive) | 1.46 | 0.375 (inactive)
22 | CALSRRLKRAAGNASASA [FS-460] | 12.9 (active) | 10.6 (active) | 7.76 (active)
23 | CARSKRQLRRAGNASASA [FS-2305] | 5.77 (active) | 8.83 (active) | 9.3 (active)
24 | CARSKRSALRAGNASASA [FS-1930] | 8.67 (active) | 9.74 (active) | 9.58 (active)
25 | CARSELSPLLAGNASASA [HC490] | 0.997 (inactive) | -1.17 (inactive) | 0.877 (inactive)

Row | Sequence | furin cleavage Z-score (7.5 min) | furin cleavage Z-score (15 min) | furin cleavage Z-score (30 min)
26 | CARSKRRHRTAGNASASA [FS-3086] | 5.67 (active) | 4.65 (active) | 6.42 (active)
27 | CARSKRPPLVAGNASASA [FS-3085] | -1.04 (inactive) | 1.04 | 0.266 (inactive)
28 | CALTVTQLLRAGNASASA [HC1136] | -0.529 (inactive) | 1.28 | -0.0718 (inactive)
29 | CARSKRSRLLAGNASASA [FS-3208] | 2.35 | 5.37 (active) | 6.91 (active)
30 | CARSVRARLLAGNASASA [HC1623] | -0.453 (inactive) | 0.839 (inactive) | -0.225 (inactive)
31 | CALPATQLRRAGNASASA [HC287] | -0.751 (inactive) | -1.22 (inactive) | -0.432 (inactive)
32 | CATPVNSWLGAGNASASA [HC1572] | -0.962 (inactive) | 0.658 (inactive) | -0.136 (inactive)
33 | CADQMWKCLIAGNASASA [HC963] | -0.00547 (inactive) | 0.512 (inactive) | 0.111 (inactive)
34 | CAEVPCHRASAGNASASA [HC2383] | -0.108 (inactive) | 1.91 | 1.32
35 | CAMLVCGDDLAGNASASA [HC1527] | -1.47 (inactive) | -2.12 (inactive) | -1.71 (inactive)
36 | CARSKRLLSDAGNASASA [FS-2524] | 1.69 | 0.376 (inactive) | 1.96
37 | CARSKRLMKRAGNASASA [FS-3264] | 7.59 (active) | 8.33 (active) | 6.04 (active)
38 | CARSKRSTLLAGNASASA [FS-3171] | 6.63 (active) | 9.65 (active) | 8.72 (active)
39 | CARMKRDTSLAGNASASA [FS-2354] | 12.7 (active) | 14.2 (active) | 10.6 (active)
40 | CAAPITAYAQAGNASASA [HC674] | -1.65 (inactive) | -1.79 (inactive) | -0.691 (inactive)
41 | CATTQWQVLPAGNASASA [HC495] | -0.0417 (inactive) | 1.36 | 0.907 (inactive)
42 | CARVRRAVLPAGNASASA [FS-2536] | 8.16 (active) | 9.49 (active) | 9.52 (active)
43 | CARVRRRGSPAGNASASA [FS-2108] | -0.273 (inactive) | 2.05 | 2
44 | CAGIYRFVAPAGNASASA [HC909] | -1.23 (inactive) | -0.739 (inactive) | -0.847 (inactive)
45 | CARVRRHSDPAGNASASA [FS-2406] | 10.2 (active) | 8.54 (active) | 6.84 (active)
46 | CARIARFVLPAGNASASA [FS-2683] | 2.58 | 2.47 | 6.22 (active)
47 | CARQGRGSDPAGNASASA [FS-2583] | -1.86 (inactive) | -0.176 (inactive) | 0.17 (inactive)
48 | CARIARVVLQAGNASASA [FS-2028] | -0.514 (inactive) | -0.914 (inactive) | 1.2
49 | CARVPRTVLPAGNASASA [FS-1801] | 1.52 | 0.946 (inactive) | 3.87 (active)
50 | CARVPRKVQPAGNASASA [FS-3121] | -0.302 (inactive) | 1.08 | 0.984 (inactive)
